These results are taken from PubChem BioAssay AID602393 (Broad Institute, 2012).

In all, about 350,000 compounds went through this assay and about 7,000 (2%) were called active. Cut-off read from the data, not from the text of the source: active = activation above about 40%; inconclusive = no clear call, values can overlap the other calls; inactive = below that. The sample as a whole holds a higher share of actives than the screen did.

The assay can be described thus: raisers of Bmi1 knock-in reporter signal – mouse ES cells, Bmi1 luciferase knock-in, single point, esBAF inhibitor project, primary screen (AID 602393).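 Note: 0% = median of the plate's neutral control wells and 100% = double that signal; a rise in the Bmi1 reporter signal indicates esBAF inhibition.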 Particulars: 24 h, at 12.5 µM, active compounds read high, 100% = twice the neutral-well signal.
Regarding `Cc1ccnc(NC(=O)c2ccoc2C)c1`, the reporter increase is 25.4% (inactive).
As for `CCC(=O)Nc1ccc2c(c1)OC[C@@H](C)N(Cc1ccccc1OC)C[C@H](C)[C@H](OC)CN(C)C2=O`, the reporter increase was -1.32% (inactive).
Take `COc1ccc(-n2cnc3cc(NCc4ccco4)ccc32)cc1`: the reporter increase is 56.7% (active).
For the compound `CC(=O)NC(c1ccccc1)c1nc(-c2cccc(C(C)C)c2)cs1` (stereo not drawn), the reporter increase was -2.45% (inactive).
Next, `S=C(Nc1ccccc1)Nc1ccc2ccccc2c1`: 78.2% (active); `COc1ccc(CNC(=O)[C@H](Cc2c[nH]c3ccccc23)NC(C)=O)cc1OC`: 3.18% (inactive).
As to `COc1cccc(NC(=O)CC2C(=O)NCCN2C(=S)Nc2ccc(F)cc2)c1` (stereo not drawn), the reporter increase was 3.78% (inactive).
In the case of `COc1ccc(NC(=O)Nc2ccc3c(c2)C(=O)N([C@@H](C)CO)C[C@@H](C)[C@H](CN(C)C(=O)CCC(F)(F)F)OCCCC[C@@H](C)O3)cc1`, the reporter increase is 11% (inactive).
For `CO[C@H]1CN(C)C(=O)c2ccc(NS(=O)(=O)c3cn(C)cn3)cc2OC[C@@H](C)N(CC2CC2)C[C@H]1C`, the reporter increase was -8.79% (inactive).
The figure for `COc1ccc(S(=O)(=O)N(C)C[C@H]2OCCCC[C@H](C)Oc3ccc(NC(=O)Nc4ccc(F)cc4)cc3C(=O)N([C@@H](C)CO)C[C@H]2C)cc1` is 0.828% (inactive).
As for `CCNC(=O)C[C@@H]1CC[C@@H]2[C@@H](COc3ccc(NC(C)=O)cc3C(=O)N2C)O1`, the reporter increase is -3.06% (inactive).
For `Clc1ccc(CN2CCCCCC2)cc1Cl`, the reporter increase is -0.902% (inactive).
For the compound `C[C@@H]1CN([C@@H](C)CO)C(=O)c2cc(NC(=O)Nc3cccc4ccccc34)ccc2O[C@@H](C)CCCCO[C@@H]1CN(C)S(=O)(=O)c1ccc(Cl)cc1`, the reporter increase is 2.17% (inactive).
As to `CC(C)CC#Cc1cnc2c(c1)C(=O)N([C@@H](C)CO)C[C@@H](C)[C@@H](CN(C)S(=O)(=O)c1cccs1)O2`, the reporter increase was -1.12% (inactive).
Turning to `Cc1ccc(OC(=O)c2c(C)nn(-c3ccccc3)c2C)cc1`, the reporter increase was 65% (active).
For the compound `O=C(CCNC(=O)c1ccccc1)Nc1nc2ccccc2s1`, the reporter increase is 59.5% (active).
As for `COc1ccc(S(=O)(=O)N(C)C[C@@H]2OCCCC[C@@H](C)Oc3ccc(N(C)C)cc3C(=O)N([C@@H](C)CO)C[C@@H]2C)cc1`, the reporter increase is -1.73% (inactive).
As for `COc1cccc(CNC(=O)[C@@H]2[C@@H](CO)[C@@H]3Cn4c(ccc(-c5cccnc5)c4=O)[C@@H]3N2C)c1`, the reporter increase is 0.488% (inactive).
Turning to `Cc1ccc(-c2csc(NC(=O)Cc3cccs3)n2)cc1C`, the reporter increase is 48.9% (active).
The figure for `O=C(OCc1nnc(-c2ccccc2)o1)c1cc(=O)[nH]c2ccccc12` is -2.08% (inactive); for `COC(=O)/C=C/C(=O)NCc1ccco1` it is 8.72% (inactive); for `COCC(=O)N(C)C[C@H]1[C@@H](c2ccc(-c3cccnc3)cc2)[C@H](CO)N1C(C)=O` it is 3.19% (inactive).
Regarding `O=C(Nc1nnc(C2CC2)s1)C1=NN(C2CCS(=O)(=O)C2)C(=O)CC1` (stereo not drawn), the reporter increase was 4.96% (inactive).
`CCn1ccnc1CN(C)C(=O)c1cc(COc2ccc(Cl)cc2OC)on1`: the reporter increase is 1.62% (inactive).
Take `COc1cc2[nH]c(O)c(C=O)c2cc1OC`: the reporter increase was 3.41% (inactive).
For `COc1ccc(Cc2nc3ccc(C(=O)NCC4CCOCC4)cc3o2)cc1OC`, the reporter increase was 21% (inactive).
As for `COc1cccc(-c2noc(C3CCCN(C(=O)c4ccc(F)cc4)C3)n2)c1` (stereo not drawn), the reporter increase is 5.64% (inactive).
As for `CC(C)NC(=O)Nc1ccc2c(c1)C(=O)N([C@@H](C)CO)C[C@H](C)[C@@H](CN(C)C(=O)Nc1ccc(F)cc1)OCCCC[C@H](C)O2`, the reporter increase was 11.9% (inactive).
Next, `O=C(Nc1ccc(F)cc1)N[C@H]1C=C[C@@H](CC(=O)N2CCOCC2)O[C@H]1CO`: -15.4% (inactive); `CC(C)(C)NC(=O)Cn1nnc(-c2ccccc2Cl)n1`: 56.6% (active).
As to `Cc1cccc(S(=O)(=O)N[C@H]2CC[C@@H](CCNS(=O)(=O)c3ccccc3F)O[C@H]2CO)c1`, the reporter increase was -0.839% (inactive).
Take `O=C(C[C@@H]1C[C@@H]2c3cc(NS(=O)(=O)c4ccc(F)cc4)ccc3O[C@@H]2[C@H](CO)O1)N1CCCCC1`: the reporter increase is -3.2% (inactive).
For the compound `Cc1ccsc1/C=C1\SC(N2CCOCC2)=NC1=O`, the reporter increase is 57.3% (active).
The figure for `Cc1ccc(OCc2cc(C(=O)N(C)CCn3ccnc3C)no2)cc1C` is 11.8% (inactive); for `Cc1ccc(C(=O)NC(=S)Nc2ccc(N3CCOCC3)cc2)cc1` it is 5.69% (inactive); for `CCc1c(C)c2ccc(OC3CCCCC3=O)cc2oc1=O` (stereo not drawn) it is 65.6% (active).
Consider `C[C@H](NC(=O)C[C@@H]1C[C@@H]2c3cc(NC(=O)Nc4ccc(C(F)(F)F)cc4)ccc3O[C@@H]2[C@H](CO)O1)c1ccccc1`, for which the reporter increase was -3.56% (inactive).
The figure for `CC(C)C#Cc1cnc2c(c1)C(=O)N([C@@H](C)CO)C[C@@H](C)[C@@H](CN(C)C(=O)c1cccc(F)c1)O2` is 4.18% (inactive); for `O=S(=O)(c1ccc(Cl)cc1)c1nc(-c2ccco2)oc1N1CCCCC1` it is -5.66% (inactive); for `COc1ccc(-c2cn3ccc(C)cc3n2)cc1` it is -61.7% (inactive).
Regarding `CCOc1ccc2[nH]c(=S)sc2c1`, the reporter increase is 27.8% (inactive).
Regarding `CCc1c(C)nc2cc(-c3cccs3)[nH]n2c1=O`, the reporter increase is 48.4% (active).
As to `CCC(=O)N(C)C[C@@H]1Oc2cc(C#CC(C)(C)O)ccc2S(=O)(=O)N([C@@H](C)CO)C[C@@H]1C`, the reporter increase is 1.13% (inactive).
In the case of `Cn1c(=O)n(C)c2cc(C(=O)Nc3ccc(Br)cc3)ccc21`, the reporter increase is 6.69% (inactive).
Regarding `C[C@H]1CN([C@@H](C)CO)C(=O)c2cc(Br)cnc2O[C@@H]1CN(C)C(=O)c1ccccc1`, the reporter increase is -3.42% (inactive).
The figure for `COc1cccc(-c2ccc3c(c2)O[C@@H](CN(C)Cc2ccncc2)[C@H](C)CN([C@H](C)CO)S3(=O)=O)c1` is 0.833% (inactive).
For `CC1CCc2c(sc3nc4n(c(=O)c23)CCS4)C1` (stereo not drawn), the reporter increase is 46.4% (active).
`CCCOC(=O)c1[nH]c2c(c1C)C(=O)CC(c1cccs1)C2` (stereo not drawn): the reporter increase was -12.1% (inactive).
For `COc1ccc2c(c1)CCc1c(C(=O)N3CCc4ccccc4C3)noc1-2`, the reporter increase is 26.1% (inactive).
Consider `CN(C)CC(=O)Nc1ccc2c(c1)[C@H]1C[C@@H](CC(=O)NCc3ccc(-c4ccccc4)cc3)O[C@H](CO)[C@H]1O2`, for which the reporter increase was 4.03% (inactive).
As for `O=C(C1CCC1)N1C[C@@H]2[C@H](c3ccccc31)[C@H](CO)N2C(=O)c1ccccc1`, the reporter increase is -1.2% (inactive).
In the case of `COc1cccc(C(=O)Nc2nnc(S(=O)(=O)N3CCOCC3)s2)c1`, the reporter increase is 1.13% (inactive).
For the compound `CC1CCN(C(=O)COC(=O)c2cc(S(=O)(=O)N3CCOCC3)ccc2Cl)CC1`, the reporter increase is -5.57% (inactive).
In the case of `CCC(=O)NC[C@H]1[C@@H](c2ccc(C3=CCCC3)cc2)[C@@H](CO)N1C(=O)C1CC1`, the reporter increase is 0.745% (inactive).
For the compound `COc1ccc(C(=O)NC(=S)NC2CCCCC2)cc1`, the reporter increase was 53.2% (active).
Consider `COc1ccc(C(=O)Nc2sc(C)c(C)c2CN2CCOCC2)cc1`, for which the reporter increase was 98.6% (active).
With `Cc1cccc(S(=O)(=O)N2CC[C@@H]3[C@H]2c2cc(C#Cc4ccc(F)cc4)ccc2N[C@@H]3CO)c1`, the reporter increase is 1.22% (inactive).
Take `Cc1ccc(C(=O)N2CCCc3ccccc32)c(Cl)c1`: the reporter increase is -0.356% (inactive).
Regarding `C=CCn1nc(C(=O)OCC)cc1-c1sc(NC(=O)c2ccccc2)nc1C`, the reporter increase is 4.24% (inactive).
As for `C/C(=C\C(=O)c1cccnc1)Nc1ccc(C)c(C)c1`, the reporter increase was 64.2% (active).
Turning to `CS(=O)(=O)Nc1ccc2c(c1)[C@H]1C[C@H](CC(=O)NCc3ccc(Oc4ccccc4)cc3)O[C@H](CO)[C@H]1O2`, the reporter increase was 7.43% (inactive).
As for `COc1ccc2c(Cl)c(-c3nnco3)sc2c1`, the reporter increase was 8.57% (inactive).
Take `O=C(NCCNc1ccccc1[N+](=O)[O-])c1ccccc1F`: the reporter increase was 62.1% (active).
Turning to `CNC(=O)c1csc(-c2ccccc2)n1`, the reporter increase is 13.5% (inactive).
Turning to `CCCn1c(=N)n(CC(=O)c2ccc(Cl)c(Cl)c2)c2ccccc21`, the reporter increase is 3.54% (inactive).
Regarding `COC(=O)c1ccc(CNC(=O)c2ccc(S(=O)(=O)N3CCCCCC3)cc2)cc1`, the reporter increase is 1.32% (inactive).
For `O=C(c1cccc(N2CCCC2=O)c1)N1CCOCC1`, the reporter increase was -0.631% (inactive).
For `CN1c2ccc(-c3ccccc3F)cc2[C@H]2[C@H](CCN2C(=O)Nc2cc(F)ccc2F)[C@H]1CO`, the reporter increase was 7.83% (inactive).
Turning to `COc1ccc2c(Cl)c(C(=O)NCc3ccco3)sc2c1`, the reporter increase is 35.4% (inactive).
Take `CCCC(=O)Nc1ccc2c(c1)C(=O)N(C)C[C@@H](OC)[C@@H](C)CN(C(=O)CC)[C@H](C)CO2`: the reporter increase was -1.94% (inactive).
`COc1ccc(C(=O)OCC(=O)Nc2cc(C)on2)cc1F`: the reporter increase is 0.512% (inactive).
Next, `O=C(c1ccco1)N1CCN(C(=O)c2ccc(COc3ccc(F)cc3)o2)CC1`: -8.59% (inactive); `O=C(Nc1ccccc1)c1ccccc1Br`: 22.5% (inactive); `C[C@H]1CCCCO[C@H](CN(C)C(=O)Nc2ccc3c(c2)OCO3)[C@@H](C)CN([C@@H](C)CO)C(=O)c2cc(NC(=O)Nc3ccccc3)ccc2O1`: 10.9% (inactive).
Next, `Cn1c(SCc2c(F)cccc2Cl)nnc1-c1cnccn1`: 59% (active); `O=C(NCc1cccnc1)C(=O)Nc1nc(-c2ccccc2)cs1`: 38.2% (inactive).
As for `CCNC(=O)C[C@@H]1CC[C@H](NC(=O)NC2CCCCC2)[C@H](CO)O1`, the reporter increase is -1.71% (inactive).
As for `COCC(=O)N(C)C[C@H]1Oc2ncc(-c3cccc(OC)c3)cc2C(=O)N([C@H](C)CO)C[C@H]1C`, the reporter increase was -0.645% (inactive).
Take `Cc1ccc(S(=O)(=O)NCC[C@H]2CC[C@@H](NC(=O)C3CCOCC3)[C@@H](CO)O2)cc1`: the reporter increase was -2.84% (inactive).
For the compound `Cc1cccc(C)c1OCCN1CCOCC1`, the reporter increase is -3.46% (inactive).
For `C[C@H](CO)N1C[C@H](C)[C@@H](CN(C)Cc2ccc(C(=O)O)cc2)Oc2ccc(NS(=O)(=O)c3cn(C)cn3)cc2CC1=O`, the reporter increase is -1.15% (inactive).
Regarding `CC(C)c1ccc(C(=O)NCCCc2ccccc2)cc1`, the reporter increase was 55.1% (active).
Consider `Cc1cc(NC(=O)COn2nnc3ccccc32)no1`, for which the reporter increase is -6.87% (inactive).
